In PubChem BioAssay (NCATS):
Records with an inconclusive call do not appear. A call without a number means that no potency is given here. Calls of active or inactive are those of the source. Calls come from the whole dose curve; as a rule, active = well fitted inhibition curve with a large enough effect; inconclusive = small, poorly fitted or top-dose-only effect; inactive = flat fitted curve, though single readings scatter.

How the values were obtained:
Experiment in all cases: qHTS profiling for inhibitors of Plasmodium falciparum proliferation (AID 504749); note: nearly all actives have a fitted effect of over 60% in size
Settings in all cases: P. falciparum in erythrocytes, SYBR Green DNA, 72 h; series mostly up to 28.7 µM
[1] = tested on: CP291
Summary of the method: (§1)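 In a 72 h erythrocytic culture (37 C, humidified, 5% CO2) at 2.5% hematocrit and 0.3% starting parasitemia, compounds were tested; SYBR Green I in detergent lysis buffer stained parasite DNA overnight.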

[2] = tested on: CP297
Summary of the method: as §1

[3] = tested on: CP305
Summary of the method: as §1

[4] = tested on: CP315
Summary of the method: as §1

[5] = tested on: CP325
Summary of the method: as §1

[6] = tested on: CP329
Summary of the method: as §1

[7] = tested on: CP335
Summary of the method: as §1

[8] = tested on: DFO2036
Summary of the method: as §1

[9] = tested on: DIV14
Summary of the method: as §1

[10] = tested on: DIV17
Summary of the method: as §1

[11] = tested on: DIV30
Summary of the method: as §1

[12] = tested on: Dd2
Summary of the method: as §1

[13] = tested on: ECU
Summary of the method: as §1

[14] = tested on: FAB9
Summary of the method: as §1

[15] = tested on: GB4
Summary of the method: as §1

[16] = tested on: HB3
Summary of the method: as §1

[17] = tested on: ICS
Summary of the method: as §1

[18] = tested on: JCK
Summary of the method: as §1

[19] = tested on: N140
Summary of the method: as §1

[20] = tested on: P93_24
Summary of the method: as §1
Potency is the fitted concentration of half-maximal effect.

SMILES | Potency [1] | Potency [2] | Potency [3] | Potency [4] | Potency [5] | Potency [6] | Potency [7] | Potency [8] | Potency [9] | Potency [10] | Potency [11] | Potency [12] | Potency [13] | Potency [14] | Potency [15] | Potency [16] | Potency [17] | Potency [18] | Potency [19] | Potency [20]
Nc1ncn([C@@H]2O[C@H](CO)[C@@H](O)[C@H]2O)c(=O)n1 | inactive | inactive | inactive | inactive | inactive | inactive | inactive | inactive | inactive | inactive | inactive | inactive | inactive | inactive | inactive | inactive | inactive | inactive | inactive | inactive
COc1ccc([C@@H]2Sc3ccccc3N(CCN(C)C)C(=O)[C@@H]2OC(C)=O)cc1 | inactive | inactive | inactive | inactive | inactive | inactive | inactive | inactive | inactive | inactive | inactive | inactive | inactive | inactive | inactive | inactive | inactive | 10 µM (active) | inactive | inactive
COCC(=O)O[C@]1(CCN(C)CCCc2nc3ccccc3[nH]2)CCc2cc(F)ccc2[C@@H]1C(C)C | 4.78 µM (active) | 0.849 µM (active) | 6.01 µM (active) | 6.75 µM (active) | 6.75 µM (active) | 4.78 µM (active) | 1.9 µM (active) | 1.26 µM (active) | 0.953 µM (active) | 0.601 µM (active) | 3.38 µM (active) | 0.224 µM (active) | 4.47 µM (active) | 10 µM (active) | 0.151 µM (active) | 7.94 µM (active) | 1.78 µM (active) | 7.94 µM (active) | 0.562 µM (active) | 1.58 µM (active)
CC(C)(Oc1ccc(CCNC(=O)c2ccc(Cl)cc2)cc1)C(=O)O | inactive | inactive | inactive | inactive | inactive | inactive | inactive | inactive | inactive | inactive | inactive | inactive | inactive | inactive | inactive | inactive | inactive | inactive | inactive | inactive
CCN(CC)CC(=O)Nc1c(C)cccc1C | inactive | inactive | inactive | inactive | inactive | inactive | inactive | inactive | inactive | inactive | inactive | inactive | inactive | inactive | inactive | inactive | inactive | inactive | inactive | inactive
NC/C=C/C(=O)O | inactive | inactive | inactive | inactive | inactive | inactive | inactive | inactive | inactive | inactive | inactive | inactive | inactive | inactive | inactive | inactive | inactive | inactive | inactive | inactive
O=C(O)CCCCCCCC(=O)O | inactive | inactive | inactive | inactive | inactive | inactive | inactive | inactive | inactive | inactive | inactive | inactive | inactive | inactive | inactive | inactive | inactive | inactive | inactive | inactive
CN=C(NC#N)NCCSCc1nc[nH]c1C | inactive | inactive | inactive | inactive | inactive | inactive | inactive | inactive | inactive | inactive | inactive | inactive | inactive | inactive | inactive | inactive | inactive | inactive | inactive | inactive
CCn1ccnc1CC1COc2ccccc2O1 (stereo not given) | inactive | inactive | inactive | inactive | inactive | inactive | inactive | inactive | inactive | inactive | inactive | inactive | inactive | inactive | inactive | inactive | inactive | inactive | inactive | inactive
O=c1[nH]c(=O)n([C@H]2C[C@H](O)[C@@H](CO)O2)cc1Br | inactive | inactive | inactive | inactive | inactive | inactive | inactive | inactive | inactive | inactive | inactive | inactive | inactive | inactive | inactive | inactive | inactive | inactive | inactive | inactive
Cc1scc2c1N(C(=O)CN1CCN(C)CC1)c1ccccc1NC2=O | inactive | inactive | inactive | inactive | inactive | inactive | inactive | inactive | inactive | inactive | inactive | inactive | inactive | inactive | inactive | inactive | inactive | inactive | inactive | inactive
NC(=O)c1ncn([C@@H]2O[C@H](CO)[C@@H](O)[C@H]2O)c1O | inactive | inactive | inactive | inactive | inactive | inactive | inactive | inactive | inactive | inactive | inactive | inactive | inactive | inactive | inactive | inactive | inactive | inactive | inactive | inactive
C[C@H](CS)C(=O)N1CCC[C@H]1C(=O)O | inactive | inactive | inactive | inactive | inactive | inactive | inactive | inactive | inactive | inactive | inactive | inactive | inactive | inactive | inactive | inactive | inactive | inactive | inactive | inactive
